# Data published in PubChem BioAssay AID1495 (Sanford-Burnham Center for Chemical Genomics, 2009).
# Measured potencies and affinities stand elsewhere. The source made the active and inactive calls.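 How the source made its calls: active means calorimetric dissociation constant under 10 µM against either the substrate-binding domain or full-length DnaK; inactive means the rest.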
# Biological target: Chaperone protein DnaK (Escherichia coli) (UniProt C3TRK2)
# Experiment: DnaK beta-domain binding affinity, SAR follow-up, orthogonal assay for DnaK modulator project, biophysical, isothermal titration calorimetry, full-length DnaK (AID 1495)
# Conditions: purified DnaK
row,Structure (SMILES),outcome
1,O=C(NCc1ccccc1F)c1cccs1,inactive
2,O=C(Nc1ncc2ccccc2n1)c1cccs1,active
3,Cc1ccc(CNC(=O)c2ccc([N+](=O)[O-])o2)cc1,inactive
4,Cc1ccc(C(=O)NCc2ccc(F)cc2)o1,inactive
5,Cc1ccc(C(=O)NCc2ccc(Cl)cc2)o1,inactive
